sPLA2-III inh: Blocks human group III sPLA2 activity. Q9NZ20. QFRET BODIPY PC-A2 liposome hydrolysis, fluorescence. inhibition, % at 12.2 µM. 370,000 tested, 0.56% active. AID 743126;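 active means inhibition above mean plus 3 SD of compounds lying within the high and low control bounds, cut at about 19% in these data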;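 further: 0% = median of test compound wells and 100% = no enzyme DMSO wells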
Target sequence (Q9NZ20 whole entry, looked up): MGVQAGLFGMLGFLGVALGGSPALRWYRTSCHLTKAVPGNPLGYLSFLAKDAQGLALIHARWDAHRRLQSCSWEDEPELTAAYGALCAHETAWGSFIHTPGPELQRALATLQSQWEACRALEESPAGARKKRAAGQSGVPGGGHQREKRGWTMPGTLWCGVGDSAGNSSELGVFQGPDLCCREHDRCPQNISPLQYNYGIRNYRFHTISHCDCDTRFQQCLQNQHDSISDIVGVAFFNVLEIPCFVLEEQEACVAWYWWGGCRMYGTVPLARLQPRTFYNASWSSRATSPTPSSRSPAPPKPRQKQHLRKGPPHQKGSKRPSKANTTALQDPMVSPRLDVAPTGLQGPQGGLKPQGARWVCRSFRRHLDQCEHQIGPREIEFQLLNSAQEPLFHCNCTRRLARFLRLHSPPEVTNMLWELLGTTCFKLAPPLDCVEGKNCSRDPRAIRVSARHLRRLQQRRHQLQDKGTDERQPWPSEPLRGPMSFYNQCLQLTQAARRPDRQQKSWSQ
Rin1 Abl inh: human Rin1-Abl interaction inhibition. P00519+Q13671. TR-FRET Rin1/Abl binding, biochemical. inhibition, % at 7.35 µM. 360,000 tested, 0.4% active; in the data active means inhibition above about 5%, passing the limit was not always enough
AI-2 QS mod: modulators of Vibrio harveyi AI-2 quorum sensing system. Vibrio harveyi JMH597 AI-2 luminescence/OD600 ratio, 9 h; stronger effect = lower value; strain lacks LuxN and CqsS sensors; 0 = neutral-control median. activity change, % at 7.5 µM. 300,000 tested, 0.4% active. AID 2094; in the data active means activity change below about -75%, passing the limit was not always enough;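 further: luminescence divided by OD600 gain over 9 h not by final OD600 alone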
ARNT-TACC3 inh: disrupts binding between human ARNT and TACC3 | AlphaScreen His-ARNT PAS-B/GST-TACC3 binding, luminescence; TACC3 fragment carries E629A point mutation | inhibition, % at 9.99 µM | 390,000 tested, 0.66% active;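 active means mean inhibition of replicates at least 50% and at least half of replicates each reaching 50%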;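 further: 0% = complete ARNT plus TACC3 wells and 100% = ARNT alone without TACC3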
hGIII sPLA2 conf: human GIII-sPLA2 inhibition, confirmation | inhibition, % at 12.2 µM | 2,000 tested, 34% active | recombinant hGIII-sPLA2, BODIPY PC-A2 QFRET fluorescence | shares compounds with sPLA2-III inh;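 active means mean inhibition across triplicates above the hit cutoff set in the earlier primary screen, cut at about 19% in these data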;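 further: 0% = enzyme with DMSO and 100% = DMSO wells lacking enzyme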
BODIPY interf: optically interferes with 535nm fluorescence in sPLA2 counter-screen; shares compounds with sPLA2-III inh; BODIPY FL product fluorescence interference, QFRET; inhibition, % at 12.2 µM; 2,000 tested, 8.5% active;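 active means average inhibition above the solvent-only control mean plus 3 SD, cut at about 6% in these data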;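 further: 0% = DMSO with substrate plus product and 100% = DMSO with substrate alone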
Active calls of the source: *. An excerpt weighted towards active compounds, which were near 1.5% of everything screened.

Results for COC(=O)C[C@H]1CC[C@@H]2NC[C@H](O)COC[C@H]2O1 ?
ARNT-TACC3 inh: 24

How did CCCN1[C@@H]2c3ccc(-c4cccc(C(=O)N(C)C)c4)c(=O)n3C[C@H]1[C@H](CO)[C@H]2C(=O)OC do in these assays?
ARNT-TACC3 inh: 25

What do the screens show for `c1cnc(N2CCNCC2)nc1`?
sPLA2-III inh: 13; Rin1 Abl inh: 0; AI-2 QS mod: 9; ARNT-TACC3 inh: -5

How did c1ccc(Cc2cnc(N3CCNCC3)nc2)cc1 do in these assays?
sPLA2-III inh: 25*; hGIII sPLA2 conf: -5; BODIPY interf: -7

How did O=C(O)[C@@H]1[C@@H](CO)[C@@H]2Cn3c(ccc(-c4ccncc4)c3=O)[C@H]1N2C(=O)C1CCC1 do in these assays?
ARNT-TACC3 inh: -3

What do the screens show for `Nc1ccc2ccc3cccc[n+]3c2c1`?
sPLA2-III inh: -181; Rin1 Abl inh: -119; AI-2 QS mod: 3; ARNT-TACC3 inh: -4

Results for Nc1ccc(-c2ccc(N)cc2)cc1 ?
sPLA2-III inh: 19*; Rin1 Abl inh: 0; ARNT-TACC3 inh: 3; hGIII sPLA2 conf: 17; BODIPY interf: -4

Results for COc1ccccc1N1CCN(Cc2ccc(Cl)cc2Cl)CC1 ?
sPLA2-III inh: 21*; Rin1 Abl inh: -1; AI-2 QS mod: 13; ARNT-TACC3 inh: 0; hGIII sPLA2 conf: 11; BODIPY interf: -9

Results for C/C=C/c1ccc([C@@H]2[C@H](CO)N3CCCCN(C(=O)Cc4ccncc4)C[C@@H]23)cc1 ?
ARNT-TACC3 inh: 2

What do the screens show for `Cc1c(N=Nc2c(O)n(C)c(=O)n(C)c2=O)c(=O)n(-c2ccccc2)n1C`?
sPLA2-III inh: 19*; Rin1 Abl inh: 1; AI-2 QS mod: 21; hGIII sPLA2 conf: 1; BODIPY interf: -4

What do the screens show for `Cc1cc(C(=O)N=Nc2c(O)n(C)c3ccccc23)c(C)o1`?
sPLA2-III inh: 23*; Rin1 Abl inh: -5; AI-2 QS mod: 6; ARNT-TACC3 inh: -2; hGIII sPLA2 conf: 1; BODIPY interf: -2

Results for COc1ccc(NC(=S)NC(NC(=O)CF)C(Cl)(Cl)Cl)cc1[N+](=O)[O-] (centres undefined) ?
sPLA2-III inh: 19*; Rin1 Abl inh: -3; AI-2 QS mod: 28; ARNT-TACC3 inh: 4; hGIII sPLA2 conf: 18; BODIPY interf: -3

How did CCOP(=O)(OCC)C1(C(=O)O)CCCC1 do in these assays?
sPLA2-III inh: 24*; Rin1 Abl inh: 0; AI-2 QS mod: 16; ARNT-TACC3 inh: -3; hGIII sPLA2 conf: 6; BODIPY interf: -3

What do the screens show for `N#Cc1cccc(-c2ccc([C@H]3[C@@H](CO)N4CCCCN(C(=O)Cc5ccncc5)C[C@@H]34)cc2)c1`?
ARNT-TACC3 inh: 13

Results for O=c1[nH]c(=S)n(C2CC2)c(O)c1/C=N/Nc1ccccc1 ?
sPLA2-III inh: 22*; Rin1 Abl inh: 1; AI-2 QS mod: 28; ARNT-TACC3 inh: 2; hGIII sPLA2 conf: 16; BODIPY interf: -4

Assay outcomes: PubChem, several laboratories
